Common to all, as to type: functional
Test [1] addresses Solute carrier family 2, facilitated glucose transporter member 1 (Homo sapiens) (UniProt P11166). The test is described as follows: ST_JUDE_LEISH: Cytotoxicity at 2uM final concentration against transgenic Leishmania Mexicana promastigotes LmGLUT1 that are glucose transport deficient and complemented with the human glucose transporter GLUT1. Activity is measured by DNA content using SYBR green in vitro.

Test [2] addresses Hexose transporter 1 (Plasmodium falciparum) (UniProt O97467). The test is described as follows: ST_JUDE_LEISH: Cytotoxicity at 2uM final concentration against transgenic Leishmania Mexicana promastigotes LmPfHT that are glucose transport deficient and complemented with the Plasmodium falciparum hexose transporter. Activity is measured by DNA content using SYBR green in vitro.

For test [3], the target named is Glucose transporter (Leishmania mexicana) (UniProt O61059). The test is described as follows: ST_JUDE_LEISH: Cytotoxicity at 2uM final concentration against transgenic Leishmania Mexicana promastigotes LmGT2 that are glucose transport deficient and complemented with the L. Mexicana glucose transporter 2. Activity is measured by DNA content using SYBR green in vitro.

A word on the inhibition: it is the drop in the measured response relative to a control, in per cent.

Chain of Solute carrier family 2, facilitated glucose transporter member 1 (Homo sapiens) (P11166 whole entry): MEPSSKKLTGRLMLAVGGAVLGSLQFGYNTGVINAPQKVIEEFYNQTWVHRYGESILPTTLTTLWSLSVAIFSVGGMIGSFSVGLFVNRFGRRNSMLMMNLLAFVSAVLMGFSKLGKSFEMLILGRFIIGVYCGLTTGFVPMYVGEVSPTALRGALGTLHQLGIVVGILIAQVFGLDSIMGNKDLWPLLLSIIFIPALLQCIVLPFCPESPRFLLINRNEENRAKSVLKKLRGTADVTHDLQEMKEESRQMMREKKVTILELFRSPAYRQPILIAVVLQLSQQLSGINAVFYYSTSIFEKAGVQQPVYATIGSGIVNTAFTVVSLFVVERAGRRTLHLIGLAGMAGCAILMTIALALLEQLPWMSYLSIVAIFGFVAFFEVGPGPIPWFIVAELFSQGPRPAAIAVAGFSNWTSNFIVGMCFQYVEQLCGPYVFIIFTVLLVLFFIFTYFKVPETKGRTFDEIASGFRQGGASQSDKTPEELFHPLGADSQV

As for `Cc1cc(OCCCN2CCC(NS(=O)(=O)c3cccc(Br)c3)C2)c2ccccc2n1` (stereo unspecified), the inhibition stood at 0.6% in test [1], 1.51% in test [2] and 1.56% in test [3].
With `Cc1nc(-c2cccc(Nc3nccc(NCC(O)c4ccccc4)n3)c2)cs1` (stereo unspecified), the results for the inhibition in test [1], in test [2] and in test [3] were 1.43%, 0.76% and 2.14%, respectively.
For `COc1ccccc1C1CC(c2ccc(C)cc2)=NN1C(=O)c1ccccc1` (stereo unspecified), the inhibition in test [1] came to 8.25%; in test [2], 8.06%; in test [3] it was 5.66%.
For `CC1CN(Cc2ccccc2)CCN1c1ccc(NC(=O)c2ccc(F)cc2)cc1` (stereo unspecified), the inhibition in test [1] is -1.05%; in test [2] it was -1.7%; in test [3], -3.4%.
Regarding `N#Cc1ccc2c(c1)CCN(CCC1CCC(NC(=O)c3cc4ccccc4[nH]3)CC1)CC2` (stereo unspecified), the inhibition in test [1] came to 8.94%; in test [2] it was 5.71%; in test [3] it was 6.21%.
Take `O=C(/C=C/c1ccc(Cl)c(Cl)c1)NCCCCCN1CCC(NC(=O)c2ccc3ccccc3c2)CC1`: the inhibition worked out at 0.51% in test [1], 0.83% in test [2] and 1.46% in test [3].
Turning to `CCc1c(C(=O)NC2CCC(N3CCC(c4ccccc4OC)CC3)CC2)[nH]c2ccc(OC)cc12` (stereo unspecified), the inhibition in test [1] stood at 1.56%; in test [2] it was 2.5%; in test [3] it was 0.22%.
For `COc1ccc(N2CCN(CCCCNC(=O)c3ccc(NC(=O)c4ccc(Cl)cc4)cc3)CC2)c(OC)c1`, in that order: 9.13%, 8.66% and 8.5%.
With `COc1ccccc1-n1c(-c2ccc3ccccc3c2)csc1=NC(=O)c1ccccc1`, the inhibition is 0.68% in test [1], -0.46% in test [2] and -4.04% in test [3].
In the case of `Cc1ccc(NC(=O)c2ccc3ncccc3c2)cc1OC1CCN(Cc2ccsc2)CC1`, the inhibition is 3.79% in test [1], 3.4% in test [2] and 2.95% in test [3].
With `O=C(Nc1ccc(Cl)cc1)c1ccc(CN2CCCN(Cc3ccccc3)CC2)cc1`, the results for the inhibition in test [1], in test [2] and in test [3] were 1.68%, 3.72% and 1.45%, respectively.
As for `CC(C)C[C@@H](C(=O)N[C@@H](CCCCNC(=O)OCc1ccccc1)C(=O)Nc1nccs1)[C@H](C)N(O)C=O`, the inhibition in test [1] worked out at 3.19%; in test [2], 3.38%; in test [3], 0.49%.
The matching figures for `CN(Cc1ccc(NC(=O)NC2CCN(C(=O)/C=C/c3ccc(Cl)c(Cl)c3)CC2)cc1)C1CCOCC1`: 1.63%, -3.08% and 3.44%.
For `CC(=O)c1cccc(NC(=O)N2CCCN(CCCCCNC(=O)/C=C/c3ccc(Cl)c(Cl)c3)CC2)c1`, in that order: -1.7%, -0.03% and -0.6%.
Take `Oc1ccc(CCNCCCCNCCc2ccc(Cl)cc2)cc1O`: the inhibition in test [1] is -1.52%; in test [2], 1.57%; in test [3] it was -2.55%.
With `O=C(NC1CCN(Cc2ccccc2)CC1)c1ccc(-c2nc3cc(Cl)c(F)cc3[nH]2)cc1`, the results for the inhibition in test [1], in test [2] and in test [3] were 1.14%, 0.15% and 2.45%, respectively.
The matching figures for `Cc1nccn1CCNC(=O)CN1CCC2(CCC1=O)CC(=O)c1ccccc1O2` (stereo unspecified): 8.32%, 7.32% and 7.28%.
